# Experimental data from the supplement of paper PMC11172423.
# Unmarked numbers belong to inactive results.
# Columns and labels:
# [1] = tested on: Falciformispora senegalensis CBS197.79; experiment: growth relative to untreated control; higher = less inhibition, active = 20 or less
# Method in brief: (§1)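 Viability readout used either MTS (2 h, 490 nm) or resazurin (600 nm). Before this, hyphal fragments of M. mycetomatis MM55 or F. senegalensis CBS197.79 in colourless RPMI 1640 with L-glutamine and MOPS (68–72% transmission at 660 nm) had been exposed in 96-well plates to compound at 100 or 25 µM for 7 days at 37 °C. Growth denotes metabolic activity relative to the untreated growth control, with a medium-plus-dye blank subtracted from both.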
# [2] = tested on: Madurella mycetomatis MM55; experiment: as above
# Method in brief: as §1
Compound,growth ([1]; 25 µM),growth ([1]; 100 µM),growth ([2]; 25 µM),growth ([2]; 100 µM)
CCC(C)n1ncn(-c2ccc(N3CCN(c4ccc(OCC5COC(Cn6cncn6)(c6ccc(Cl)cc6Cl)O5)cc4)CC3)cc2)c1=O (stereo unspecified),37.2%,81.1%,5.47% (active),4.46% (active)
NC(=O)c1cccc(CN2Cc3ccccc3OC3(CCN(Cc4c[nH]c5cnccc45)CC3)C2)c1,85%,96.6%,54.2%,71.2%
CS(=O)(=O)NC1CCN(C(=O)c2ccc(Nc3nccc(-c4cc(Cl)cc(C(F)(F)F)c4)n3)cc2)C1 (stereo unspecified),93.2%,82.5%,122%,95.4%
CO[C@H]1C[C@@H]2CC[C@@H](C)[C@@](O)(O2)C(=O)C(=O)N2CCCC[C@H]2C(=O)O[C@H]([C@H](C)C[C@@H]2CC[C@@H](O)[C@H](OC)C2)CC(=O)[C@H](C)/C=C(\C)[C@@H](O)[C@@H](OC)C(=O)[C@H](C)C[C@H](C)/C=C/C=C/C=C/1C,103%,105%,120%,69.3%
COc1ccc(CCN(C)CCCC(C#N)(c2ccc(OC)c(OC)c2)C(C)C)cc1OC (stereo unspecified),110%,98.5%,76.9%,98.8%
CNCc1[cH-]ccc1CNc1ccnc2cc(Cl)ccc12.[Fe+2].c1cc[cH-]c1,10.2% (active),14.6% (active),2.78% (active),2.49% (active)
O=C(O)c1ccc2c(c1)nc(Nc1cccc(Cl)c1)c1ccncc12,97.2%,97.3%,125%,78.1%
CO/C=C(/C(=O)OC)c1ccccc1COc1c(C)c(-c2ccc(C)cc2C)nn1C,46.5%,15% (active),6.33% (active),10.3% (active)
Cc1cc(C)c(Nc2ccnc(Nc3ccc(C#N)cc3)n2)c(C)c1,103%,99.4%,92.4%,86.6%
